Pin1 inhibitor = qHTS Assay to Find Inhibitors of Pin1; Peptidyl-prolyl cis-trans isomerase NIMA-interacting 1 (Homo sapiens), Q13526; Pin1 FP peptide displacement, HiFluor488, 10 min; Potency, µM (doses to about 115 µM), for inactives: at the top dose activity, negative = inhibition, most hits filed as inhibitors; actives 0.009% (n = 390,000); AID 504891, 2011; active means well fitted inhibition curve with a large enough effect in the polarisation, with a control signal flat, not every such curve was filed as active; inconclusive means small, poorly fitted or top-dose-only effect, or effect the other way, or a change in a side signal; inactive means no such curve, though single readings can be large or run the other way; the % refers to the polarisation; further: on the % scale 0 is the no-effect control and ±100 the full control effect
Target sequence (Q13526 whole entry, looked up): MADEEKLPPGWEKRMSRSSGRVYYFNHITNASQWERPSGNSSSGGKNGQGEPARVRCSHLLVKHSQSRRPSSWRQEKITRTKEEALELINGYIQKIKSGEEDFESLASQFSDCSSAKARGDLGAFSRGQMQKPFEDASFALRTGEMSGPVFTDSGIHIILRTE
Nrf2 inh = Nrf2 qHTS screen for inhibitors; actives 2.1% (n = 360,000); Potency, µM (doses to about 46 µM), inactives show at the highest dose activity change, negative = inhibition, actives largely listed as inhibitors; AID 504444, 2011; A549 ARE-Fluc reporter, luciferase luminescence, 18-24 h; further: on the % scale 0 is the no-effect control and ±100 the full control effect; nearly all actives have a fitted effect of over 60% in size
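A549 ARE_Fluc cells, 5000/well, 5% FBS OPTI-MEM; compounds in dose-response, 18-24 h at 37 °C/5% CO2; CellTiter-Fluor viability read (Ex 405/Em 525), then BugLite luciferase luminescence = Nrf2 activity.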
Nrf2 ARE act = qHTS of Nrf2 Activators. AREc32 ARE-luciferase reporter (MCF7-derived line), luminescence, 24 h. Potency, µM (top dose mostly 46.1 µM), for the others: at the highest dose activation, most hits filed as activators. actives 0.31% (n = 410,000). AID 624171, 2012; further: % of control where 0% means no effect; nearly all actives have a fitted effect of over 65% in size
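Reporter line AREc32 (ARE-Fluc), seeded overnight in OPTI-MEM with 5% FBS; compound pin-transferred, 24 hr at 37 deg C, 5% CO2; luminescent read-out.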
A549 viability = Nrf2 qHTS screen for inhibitors: counterscreen for cytotoxicity; AID 504648, 2011; A549 ARE-Fluc cells, CellTiter-Fluor viability, 18-24 h; Potency, µM (series often up to 46 µM), for the others: at the top dose activity change, negative = cytotoxicity, actives largely listed as inhibitors; actives 0.16% (n = 390,000); further: on the % scale 0 is the no-effect control and ±100 the full control effect
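A549 ARE_Fluc cells in 5% FBS OPTI-MEM were exposed to compounds in concentration-response for 18-24 h at 37 deg C. Viability was read by CellTiter-Fluor fluorescence (Ex 405/Em 525) after 30 min, before the luciferase read.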
* marks the source's active call; other numbers are inactive results; ? = inconclusive; . = no result given; [ ] = another dose, or the depositor's remark. Rows were chosen to be rich in hits. Some 2.2% of all compounds tested hit in one or more screens of this group. Unless noted, the call rests on the fitted dose curve; in most records, active means well fitted curve in the direction sought with a large enough effect; inconclusive means small, poorly fitted or top-dose-only effect, or another doubt; inactive means no such curve, though single readings can be large; an effect the other way counts as inactive or inconclusive. Potency means the concentration at half of the fitted maximal effect.

SMILES	Pin1 inhibitor	Nrf2 inh	Nrf2 ARE act	A549 viability
CCOc1ccc(CCNC(=O)CN2C(=O)COc3ccc(S(=O)(=O)N(CC)CC)cc32)cc1	8%	23µM*	2%	-4%
Cc1cc(C)n(-c2ccc(C(=O)Nc3cc(S(=O)(=O)N(C)C)ccc3Cl)cc2)n1	-5%	18µM*	-1%	1%
O=C(Nc1ccn(Cc2c(F)c(F)cc(F)c2F)n1)c1ccc(COc2ccc(Cl)cc2Cl)o1	13%	.	-1%	-14%
CC(C)N(Cc1ccccc1)C(=O)CN1C(=O)CSc2ccc(S(=O)(=O)N3CCCC3)cc21	4%	?	0%	-4%
CC(C)(C)C1CCc2c(sc(N)c2C(N)=O)C1 (stereo not given)	20%	-27%	4%	0%
CCc1nnc(NS(=O)(=O)c2ccc(NC(=O)c3ccc([N+](=O)[O-])s3)cc2)s1	.	.	14µM*	.
Cc1cc(C)cc(NC(=O)CSc2ccc(-c3cccs3)nn2)c1	14%	10µM*	0%	-2%
O=C(c1ccc(CS(=O)(=O)c2c(Cl)cccc2Cl)o1)N1CCN(c2ccccc2)CC1	10%	?	5%	7%
CC(=O)c1ccc(N2CCN(c3ccc(C(F)(F)F)cn3)CC2)cc1	22%	9.2µM*	0%	0%
COc1cccc(Nc2ncccc2C(=O)Nc2ccccc2)c1	?	21µM*	2%	?
CCNC(=O)Nc1cc(S(=O)(=O)Nc2ccc(OC)cc2)ccc1N1CCOCC1	-1%	4.1µM*	1%	-15%
c1ccc2c(c1)ncc1cccn12	3%	2%	0%	4%
CCC1CCCCN1S(=O)(=O)c1ccc(C(=O)Nc2nnc(-c3ccccc3Cl)o2)cc1 (stereo not given)	15%	5.2µM*	0%	?
C/C(CC(=O)Nc1ccc(Cl)c(C(F)(F)F)c1)=N\NC(=O)c1ccccc1O	4%	23µM*	9%	?
COc1ccc(C(=O)N(Cc2cccs2)Cc2cccs2)c(O)c1	-6%	24%	.	2%
Nc1c(N2CCOCC2)cc(Cl)c2nonc12	-2%	7%	0%	-16%
Cc1cccc(NC(=O)CCC(=O)N/N=C/c2ccco2)c1	3%	0%	23%	8%
C=CCn1c(SCc2ccc(C(=O)Nc3nccs3)cc2)nnc1-c1ccc(C)c(Cl)c1	-1%	21µM*	1%	-18%
Cc1cccc(Cn2c(-c3cccs3)nc3ccccc32)c1	1%	-3%	1%	-7%
COc1ccc2c(c1)CCc1c(C(=O)Nc3c(C)nn(Cc4ccccc4)c3C)noc1-2	29%	21µM*	-1%	-6%
O=C(CN(CCc1ccccc1)S(=O)(=O)c1ccc(Br)cc1)NCc1ccc(Cl)cc1	6%	-11%	-1%	8%
O=C(Cn1ncc(Cl)c(Cl)c1=O)N1CCOCC1	-3%	87%	11µM*	?
COc1ccc(-c2cc(-c3c(O)c(OC)c4occc4c3OC)[nH]n2)cc1	2%	?	5%	?
Cc1ccc(Cl)cc1N1CCN(C(=O)c2cnc(N3CCOCC3)c3ccccc23)CC1	?	.	-4%	-19%
CCOc1ccc(C(c2c(O)cc(C)n(Cc3ccco3)c2=O)N2CCN(C)CC2)cc1 (stereo not given)	30%	.	-1%	-7%

Source: PubChem (National Center for Advancing Translational Sciences (NCATS))
